Parameters in all cases: species or system human, MV4-11 + K-562 + COLO205 + SK-N-BE2 + OVCAR-8
Assay [1] has as its system ABCD3. To be noted: read-out: apparent Kd, n = 1.
For assay [2], the system named is EPHB3. The following applies: read-out: apparent Kd, n = 1.
For assay [3], the system named is ERBB3. The following applies: read-out: apparent Kd, compound concentrations: 100 nM and 1000 nM (sheet 'Samples'), n = 1.
The subject of assay [4] is PIM2. To be noted: read-out: apparent Kd; compound concentrations: 100 nM and 1000 nM (sheet 'Samples'), CATDS: 6.5177951129736497E-2; n = 1.
The subject of assay [5] is TAOK1. To be noted: read-out: apparent Kd, compound concentrations: 100 nM and 1000 nM (sheet 'Samples'), n = 1.
In assay [6] the test system is BMPR1A. The following applies: read-out: apparent Kd, n = 1.
Assay [7] relates to LIMK1. To be noted: read-out: apparent Kd, n = 1.
Assay [8] has as its system SIK3. The following applies: read-out: apparent Kd, n = 1.
The test system of assay [9] is NUAK1. To be noted: read-out: apparent Kd, n = 1.
The subject of assay [10] is SYK. To be noted: read-out: apparent Kd, n = 1.
The test system of assay [11] is CSNK1A1. The following applies: read-out: apparent Kd; compound concentrations:100 nM and 1000 nM (sheet 'Samples'); n = 1.
Assay [12] deals with MAPK10. To be noted: read-out: apparent Kd; compound concentrations:100 nM and 1000 nM (sheet 'Samples'); n = 1.
Assay [13] has as its system MAPK11. The following applies: read-out: apparent Kd; compound concentrations:100 nM and 1000 nM (sheet 'Samples'); n = 1.
Assay [14] relates to ADCK3. To be noted: read-out: apparent Kd, compound concentrations: 100 nM and 1000 nM (sheet 'Samples'), n = 1.
Assay [15] relates to AURKA. The following applies: read-out: apparent Kd; compound concentrations: 100 nM and 1000 nM (sheet 'Samples'), CATDS: 0.190670193315162; n = 1.
Assay [16] relates to CDK7. The following applies: read-out: apparent Kd, n = 1.
Assay [17] has as its system ERCC2. The following applies: read-out: apparent Kd, n = 1.
For assay [18], the system named is STK10. To be noted: read-out: apparent Kd; compound concentrations: 100 nM and 1000 nM (sheet 'Samples'), CATDS: 1.3341325559896399E-2; n = 1.
Assay [19] has as its system PKN3. The following applies: read-out: apparent Kd; compound concentrations: 100 nM and 1000 nM (sheet 'Samples'), CATDS: 1.7061922393971401E-2; n = 1.
Assay [20] relates to CDK4. To be noted: read-out: apparent Kd; compound concentrations: 100 nM and 1000 nM (sheet 'Samples'), CATDS: 2.3530905499939799E-2; n = 1.
The mark [21] stands for this setting: compound concentrations:100 nM and 1000 nM (sheet 'Samples').

SMILES strings stand for the structures. Like-named read-outs stand apart in the source and are kept apart here.

On to `CS(=O)(=O)CCNCc1ccc(-c2ccc3ncnc(Nc4ccc(OCc5cccc(F)c5)c(C(F)(F)F)c4)c3c2)o1` [GW576484X], for which the potency estimated from few doses in assay [1] (compound concentrations: 100 nM and 1000 nM (sheet 'Samples'), CATDS: 5.3363712768055301E-2) was 1700 nM; in [2] (compound concentrations: 100 nM and 1000 nM (sheet 'Samples'), CATDS: 4.6783581960199903E-2) it was 2310 nM; in assay [3] (CATDS: 5.8570940838060803E-2), 1400 nM; in [4] it was 1150 nM; in assay [5] (CATDS: 9.5612553502410894E-2), 618 nM.

For `CCN(CC)CCOc1ccc(Nc2ncc3cc(-c4c(Cl)cccc4Cl)c(=O)n(C)c3n2)cc1` [SB-601273], the potency estimated from few doses in [6] (setting [21]) is 538 nM; in assay [2] (setting [21]) it was 1220 nM; in assay [7] (setting [21]), 1110 nM; in assay [8] (setting [21]), 201 nM.

On to `Cc1cccc(Nc2nc(NCCN)ncc2C(N)=O)c1` [GSK1292139B], for which the potency estimated from few doses was 611 nM in [9] (compound concentrations: 100 nM and 1000 nM (sheet 'Samples'), CATDS: 0.100745572773025); 1500 nM in assay [10] (compound concentrations: 100 nM and 1000 nM (sheet 'Samples'), CATDS: 7.0539324655896005E-2).

On to `Cc1cccc(-c2cc(-c3c[nH]nc3-c3ccccn3)ccn2)c1` [GW679395X], for which the potency estimated from few doses is 1200 nM in [1] (setting [21]); 1810 nM in assay [11]; 1730 nM in assay [12]; 1350 nM in assay [13]; 2310 nM in [10] (setting [21]).

As for `COc1cccc(-n2ncc3c(N/N=C/c4ccc(C(=O)NCCN(C)C)cc4)ncnc32)c1.Cl` [GW784307A], the potency estimated from few doses in [6] (compound concentrations: 100 nM and 1000 nM (sheet 'Samples'), CATDS: 4.33451441122037E-2) is 353 nM; in assay [3] (CATDS: 3.16220170710034E-2) it was 874 nM.

In the case of `COc1ccc(-n2cnc3c(N)ncnc32)cc1` [SKF-97236], the potency estimated from few doses in assay [1] (compound concentrations: 100 nM and 1000 nM (sheet 'Samples'), CATDS: 0.13687794544238399) was 1490 nM; in [14] (CATDS: 0.16598723814203101), 922 nM.

For the compound `CCc1nc(-c2cccc(N(C)S(=O)(=O)c3ccccc3)c2)c(-c2ccnc(Nc3ccc(N4CCN(C(C)=O)CC4)nc3)n2)s1` [GSK1645895A], the potency estimated from few doses in assay [1] (compound concentrations: 100 nM and 1000 nM (sheet 'Samples'), CATDS: 0.16057119825567601) is 1310 nM; in assay [14] (CATDS: 0.47577761034239902), 196 nM.

Take `COc1ccccc1CNC1=NC(=O)/C(=C/c2ccc3ncccc3c2)S1` [RO4503315-000]: the potency estimated from few doses in assay [5] (CATDS: 7.1757893284069299E-2) is 1130 nM.

Regarding `Cc1ccc(O)cc1Nc1ccnc2cc(-c3ccccn3)ccc12.Cl` [GW440139A], in assay [2] (compound concentrations: 100 nM and 1000 nM (sheet 'Samples'), CATDS: 2.4596610963575599E-2), the potency estimated from few doses was 2120 nM.

`CN1C(=O)c2ccccc2N(C)c2nc(Nc3cnn(C4CCNCC4)c3)ncc21` [XMD-17-51]: the potency estimated from few doses was 5.82 nM in assay [15]; 901 nM in assay [16] (compound concentrations: 100 nM and 1000 nM (sheet 'Samples'), CATDS: 1.6224786894182001E-2); 788 nM in assay [17] (compound concentrations: 100 nM and 1000 nM (sheet 'Samples'), CATDS: 1.6840556785817699E-2); 11.6 nM in assay [9] (compound concentrations: 100 nM and 1000 nM (sheet 'Samples'), CATDS: 0.118275245978952); 973 nM in assay [8] (compound concentrations: 100 nM and 1000 nM (sheet 'Samples'), CATDS: 1.5899502438213298E-2); 2180 nM in [18]. The potency estimated from few doses in assay [5] (CATDS: 5.6290782434041703E-2) was 40.7 nM.

Regarding `COc1cc2ncn(-c3cc(OCCCc4ccccc4)c(C(N)=O)s3)c2cc1OC` [GSK205189A], the potency estimated from few doses is 79.1 nM in assay [16] (setting [21]), 39.9 nM in assay [17] (setting [21]) and 1770 nM in assay [9] (setting [21]).

Consider `CN(C)Cc1ccc(-c2ccc3c(Nc4ccc(Oc5ccccn5)cc4)ccnc3c2)o1` [GW567148X], for which the potency estimated from few doses is 573 nM in [16] (compound concentrations: 100 nM and 1000 nM (sheet 'Samples'), CATDS: 2.45792325734666E-2); 534 nM in assay [17] (compound concentrations: 100 nM and 1000 nM (sheet 'Samples'), CATDS: 2.5327932043398099E-2); 1730 nM in assay [19].

`Fc1cc(Cl)ccc1Nc1ccnc2cc(-c3ccc(CN4CCOCC4)o3)ccc12` [GW560109X]: in [8] (compound concentrations: 100 nM and 1000 nM (sheet 'Samples'), CATDS: 5.0355620048332002E-2), the potency estimated from few doses is 1910 nM.

With `CC(=O)N1CCN(c2ccc(Nc3nccc(-c4sc(C(C)C)nc4-c4cccc(NS(=O)(=O)c5ccccc5)c4)n3)cn2)CC1` [GSK1645872A], the potency estimated from few doses in assay [14] (CATDS: 3.3548638845590201E-2) was 570 nM; in assay [20], 1530 nM; in assay [7] (compound concentrations: 100 nM and 1000 nM (sheet 'Samples'), CATDS: 9.09760903229518E-2), 111 nM.

(Values after paper PMC11062922 (Nature Chemical Biology, 2023).)
